# According to the supplement of paper PMC6522484:
# ± gives the standard deviation of the averaged measurements.
# Tests used:
# [1] = system: DLD1; assay: cell viability (CellTiter-Glo) relative to plate median (fraction of plate median); higher = more viable cells; details: 5 µM; treatment time 24 h; reporter: 7TFP
# Outline: (§1)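 Colorectal cancer cell lines stably carrying lentiviral TCF/Wnt firefly luciferase reporters (7TFP or TCF4/Wnt) were plated in 384-well plates and, 24 h later, given library compounds at a final 5 µM for 24 h. Firefly luciferase or CellTiterGlo luminescence was read on parallel plates with a Tecan F500 reader. Each well's signal was normalised to the plate median in webcellHTS2 (additive, without log transformation). Values are the mean of two independent replicates.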
# [2] = system: HCT116; assay: as above; details: 5 µM; treatment time 24 h; reporter: TCF4/Wnt
# Outline: as §1
# [3] = system: SW480; assay: as above; details: 5 µM; treatment time 24 h; reporter: 7TFP
# Outline: as §1
# [4] = system: DLD1; assay: TCF/Wnt firefly luciferase reporter signal relative to plate median (fraction of plate median); higher = higher Wnt reporter signal; details: 5 µM; treatment time 24 h; reporter: 7TFP
# Outline: as §1
# [5] = system: SW480; assay: as above; details: 5 µM; treatment time 24 h; reporter: 7TFP
# Outline: as §1
# [6] = system: DLD1; assay: cell viability (CellTiter-Glo) relative to plate median (fraction of plate median); higher = more viable cells; details: 10 µM, treatment time 24 h
# Outline: (§2)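 Reporter and viability luminescence were measured in colorectal cancer cells stably carrying lentiviral TCF/Wnt firefly luciferase reporters. The cells were exposed to kinase inhibitor library compounds at a final 10 µM for 24 h, starting 24 h after seeding in 384-well plates. Each well was normalised to the plate median (webcellHTS2, additive, no log transformation), and two independent replicates were averaged.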
# [7] = system: HCT116; assay: as above; details: 10 µM; treatment time 24 h; reporter: TCF4/Wnt
# Outline: as §2
# [8] = system: SW480; assay: as above; details: 10 µM; treatment time 24 h; reporter: 7TFP
# Outline: as §2
# [9] = system: DLD1; assay: TCF/Wnt firefly luciferase reporter signal relative to plate median (fraction of plate median); higher = higher Wnt reporter signal; details: 10 µM, treatment time 24 h
# Outline: as §2
# [10] = system: HCT116; assay: as above; details: 10 µM; treatment time 24 h; reporter: TCF4/Wnt
# Outline: as §2
# [11] = system: SW480; assay: as above; details: 10 µM; treatment time 24 h; reporter: 7TFP
# Outline: as §2
smiles,measurement,setting,value
CC1=C2[C@H]3OC(=O)[C@@H](C)[C@@H]3CC[C@@]2(C)C=CC1=O,cell viability,[1],1.08 ± 0.15
same,cell viability,[2],1.06 ± 0.078
same,cell viability,[3],1.03 ± 0.043
same,TCF/Wnt firefly luciferase reporter signal,[4],0.968 ± 0.026
same,TCF/Wnt firefly luciferase reporter signal,[5],1.06 ± 0.12
CCC(C)C(=O)OC1CC2(C)C(c3ccoc3)OC(=O)CC23OC2(C)OC34C(OC(=O)C(C)C)C3(O)C(OC(=O)C5(C)OC5C)C5(C)CC3(O)C(C)(C5CC(=O)OC)C14O2 (stereo unspecified),cell viability,[1],1.09 ± 0.071
same,cell viability,[2],1.12 ± 0.11
same,cell viability,[3],1.08 ± 0.014
same,TCF/Wnt firefly luciferase reporter signal,[4],1.045 ± 0.0071
same,TCF/Wnt firefly luciferase reporter signal,[5],1.13 ± 0.014
COc1ccc(C(=O)N2CCCC2=O)cc1,cell viability,[1],1.01 ± 0.018
same,cell viability,[2],0.957 ± 0.025
same,cell viability,[3],1.045 ± 0.0071
same,TCF/Wnt firefly luciferase reporter signal,[4],1.08 ± 0.021
same,TCF/Wnt firefly luciferase reporter signal,[5],1.07 ± 0.014
COc1cc2c(cc1OC)[C@H](C)NCC2,cell viability,[1],0.962 ± 0.044
same,cell viability,[2],0.96 ± 0.13
same,cell viability,[3],0.9455 ± 0.00071
same,TCF/Wnt firefly luciferase reporter signal,[4],1.06 ± 0.085
same,TCF/Wnt firefly luciferase reporter signal,[5],1.07 ± 0.014
CN(C)C(=O)Oc1cccc([N+](C)(C)C)c1,cell viability,[1],1.06 ± 0.089
same,cell viability,[2],0.979 ± 0.017
same,cell viability,[3],1.01 ± 0.017
same,TCF/Wnt firefly luciferase reporter signal,[4],1.03 ± 0.15
same,TCF/Wnt firefly luciferase reporter signal,[5],1.09 ± 0.021
C[C@@H]1O[C@@H](O[C@H]2CC[C@]3(C=O)[C@H]4CC[C@]5(C)[C@@H](C6=CC(=O)OC6)CC[C@]5(O)[C@@H]4CC[C@]3(O)C2)[C@H](O)[C@H](O)[C@H]1O,cell viability,[1],0.885 ± 0.13
same,cell viability,[2],0.4 ± 0.12
same,cell viability,[3],0.913 ± 0.025
same,TCF/Wnt firefly luciferase reporter signal,[4],0.178 ± 0.15
same,TCF/Wnt firefly luciferase reporter signal,[5],0.263 ± 0.043
CNC(=O)Oc1ccc2c(c1)[C@]1(C)CCN(C)[C@@H]1N2C,cell viability,[1],0.948 ± 0.0071
same,cell viability,[2],0.889 ± 0.12
same,cell viability,[3],0.966 ± 0.047
same,TCF/Wnt firefly luciferase reporter signal,[4],1.08 ± 0.12
same,TCF/Wnt firefly luciferase reporter signal,[5],0.989 ± 0.072
COC[C@H]1OC(=O)c2coc3c2[C@@]1(C)C1=C(C3=O)[C@@H]2CCC(=O)[C@@]2(C)C[C@H]1OC(C)=O [Wortmannin],cell viability,[6]; reporter: 7TFP,0.844 ± 0.016
same,cell viability,[6]; reporter: TCF4/Wnt,0.8345 ± 0.0064
same,cell viability,[7],0.733 ± 0.091
same,cell viability,[8],0.963 ± 0.035
same,TCF/Wnt firefly luciferase reporter signal,[9]; reporter: 7TFP,0.662 ± 0.033
same,TCF/Wnt firefly luciferase reporter signal,[9]; reporter: TCF4/Wnt,0.821 ± 0.059
same,TCF/Wnt firefly luciferase reporter signal,[10],0.699 ± 0.021
same,TCF/Wnt firefly luciferase reporter signal,[11],0.856 ± 0.54
CC(C)=CCC[C@@H](C(=O)O)[C@H]1CC[C@@]2(C)C3=C(CC[C@]12C)[C@@]1(C)CC[C@H](O)C(C)(C)[C@@H]1CC3 [Trametenolic acid],cell viability,[1],0.995 ± 0.022
same,cell viability,[2],1.07 ± 0.071
same,cell viability,[3],1.02 ± 0.028
same,TCF/Wnt firefly luciferase reporter signal,[4],1.08 ± 0.085
same,TCF/Wnt firefly luciferase reporter signal,[5],1.12 ± 0.13
Cn1cc(C2=C(c3cn(C4CCN(Cc5ccccn5)CC4)c4ccccc34)C(=O)NC2=O)c2ccccc21,cell viability,[6]; reporter: 7TFP,0.854 ± 0.016
same,cell viability,[6]; reporter: TCF4/Wnt,0.931 ± 0.059
same,cell viability,[7],1.08 ± 0.071
same,cell viability,[8],0.931 ± 0.081
same,TCF/Wnt firefly luciferase reporter signal,[9]; reporter: 7TFP,1.98 ± 0.86
same,TCF/Wnt firefly luciferase reporter signal,[9]; reporter: TCF4/Wnt,1.38 ± 0.18
same,TCF/Wnt firefly luciferase reporter signal,[10],2.9 ± 0.54
same,TCF/Wnt firefly luciferase reporter signal,[11],1.45 ± 0.17
CC(C)c1cc2c(c(O)c1O)[C@@]1(C(=O)O)CCCC(C)(C)[C@@H]1CC2,cell viability,[1],0.981 ± 0.013
same,cell viability,[2],1.03 ± 0.079
same,cell viability,[3],1.03 ± 0.021
same,TCF/Wnt firefly luciferase reporter signal,[4],1.03 ± 0.021
same,TCF/Wnt firefly luciferase reporter signal,[5],0.944 ± 0.11
CC[C@@]1(O)C[C@H](O)c2c(cc3c(c2O)C(=O)c2c(O)ccc(O)c2C3=O)[C@H]1C(=O)OC,cell viability,[1],1.02 ± 0.067
same,cell viability,[2],1.05 ± 0.035
same,cell viability,[3],1.01 ± 0.03
same,TCF/Wnt firefly luciferase reporter signal,[4],1.08 ± 0.021
same,TCF/Wnt firefly luciferase reporter signal,[5],0.908 ± 0.12
